# Pf Dd2 inh = inhibitors of Plasmodium falciparum Dd2 growth | P. falciparum Dd2 growth, SYBR Green, 72 h | Potency, µM (top dose mostly 28.9 µM), for inactives: at the highest dose activity, negative = inhibition, hits mostly inhibitors | 120,000 compounds, 4.3% hits | AID 1347417; active = well fitted inhibition curve with a large enough effect;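 also: plate controls were DMSO vehicle for no effect and reference drug for full effect; nearly all actives have a fitted effect of over 65% in size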
#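 Infected erythrocytes (Dd2, 0.3% parasitemia, 2.5% hematocrit final) are added to compound in RPMI-1640/Albumax II medium, grown 72 h at 37C in low oxygen, then lysed with saponin/Triton-X containing SYBR Green and read by fluorescence.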
# Numbers without * were called inactive; i = inactive; [ ] = remark or other dose. Many of the other results were omitted from the sample, so hits are more common in it than they were. Potency is read from the fitted curve at half-maximal effect.
SMILES,Pf Dd2 inh
CC(=O)NC1(C)CN(Cc2ccc(-c3cccc(F)c3)s2)C1,-22.3%[44.1 µM]
CC(=O)Nc1ccc(CN2CCC3(Cc4ccccc4NC3=O)C2)cc1 (centres undefined),i
O=C([C@H]1C[C@H](Oc2ccccc2)CN1S(=O)(=O)c1ccccc1)N1CCOCC1,-8.2%
CC1(c2noc(-c3ccccn3)n2)CCN(C(=O)CCC(=O)N2CC(=O)Nc3ccccc32)CC1,-16.8%
O=C(Nc1ccc(C(F)(F)F)cc1)C1CCC(CNS(=O)(=O)c2cccc3nsnc23)CC1 (centres undefined),2.82µM*
COc1ccc(-c2cnnn2-c2ccc(NC(=O)c3ccc(S(=O)(=O)N(C)C)cc3)cc2)cc1,i
CCCN1C(=O)c2oc3cc(C)cc(C)c3c(=O)c2C1c1ccc(F)cc1 (centres undefined),-17.1%
O=c1c2ccccc2nc(/C=C/c2cccc3ccccc23)n1-c1ccccc1Cl,-4.0%
N#Cc1cccc(C(=O)N2CCNc3cnc(Nc4cccc(F)c4)nc3C2)c1,i
COCc1nc2nc(-c3ccccc3)c(Nc3ccc(F)c(OC)c3)cc2n1C,i
Cc1nc2c(c(-c3ccc(O)cc3)n1)CN(Cc1ccc(C(F)(F)F)cc1)CC2,-3.0%
O=C(Nc1cccc(C(F)(F)F)c1)O[C@@H]1CO[C@H]2[C@@H]1OC[C@@H]2NS(=O)(=O)c1cccc2cccnc12,-21.6%
CN(C)C[C@H]1O[C@@H](CO)[C@@H](O)[C@H]1N1CCN(C)CC1,15.0%[44.1 µM]
OCCCn1cnc(-c2ccccc2)c1COCc1ccccc1,-19.1%
COc1ccc(Cn2c(C3CCN(C(=O)Cc4ccccc4)CC3)n[nH]c2=O)cc1,-4.8%
O=C(O)c1cc2c(s1)CN(C1CCCC1)C2,-3.4%
CC(=O)c1ccc(NC(=O)c2cc3sccc3n2Cc2ccc(F)cc2)cc1,-11.8%
CCc1ccc(NS(=O)(=O)c2ccc3[nH]c4c(c3c2)CCCCCC4)cc1,14.1%
CCOc1ccc(C(=O)N2CCC3(CC2)NC(=O)N(Cc2ccc(F)cc2)C3=O)cc1,i
COc1ccccc1NC(=O)NCc1cccn1Cc1ccccc1,-0.2%
Cc1ccccc1NC(=O)c1ccc(CNS(=O)(=O)c2ccc3c(c2)C(C)(C)C(=O)N3C)cc1,-16.5%
CC1CCN(S(=O)(=O)c2ccc3c(c2)oc(=O)n3CC(=O)O)CC1,21.8%
CNC(=O)[C@@H](CC(C)C)N1CCC[C@H]1C(=O)NCCc1ccccn1,-10.0%[44.1 µM]
COc1ccc(-c2cn3c(n2)CO[C@@H](CNS(=O)(=O)c2ccc(C)cc2)C3)cc1,12.6µM*
C[C@@H]1CN(C(=O)CCSCc2ccccc2)CC[C@@]1(O)C1CCOCC1,-8.0%
SMILES,Pf Dd2 inh
Cc1nc(C)c(C(=O)NCC23CCCC=C2N(CC2CC2)C(=O)CC3)s1 (centres undefined),-14.4%
CCOc1ccc(-c2cc3c(=O)n(CC(O)c4ccc(C(C)C)cc4)ccn3n2)cc1 (centres undefined),i
CC1=C[C@@H](CNC(=O)Cn2cnnn2)[C@H](C(C)C)C[C@H]1Cc1nc2ccccc2n1C,10µM*
COc1cccc(CN2CCC3(COc4ccccc4C(=O)N3)C2)c1 (centres undefined),i
C#CCNC(=O)[C@@H]1CCCN1[C@@H](C(=O)NC)c1ccccc1F,3.1%[44.1 µM]
COc1ccc(N2CCN(C(=O)CSc3nc4ccccc4nc3Cc3ccc(Cl)cc3)CC2)cc1,i
CCCN1CC(Oc2ccc(-c3noc(-c4cccnc4)n3)cc2)C1,-11.1%
Cc1ccncc1C(=O)N1CCC(N2CC(OCC3CC3)C23CCCCC3)CC1 (centres undefined),-18.3%
COCCNC(=O)C1COC2(CCC(C)CC2)N1C(=O)c1cc(F)cc(F)c1 (centres undefined),i
CN1CC(=O)N(c2ccccc2F)Cc2c1ncnc2N1CCC(c2ccccc2)CC1,i
CCOCCCNC(=O)c1ccc(-c2nc(CS(=O)(=O)c3ccccc3)c(C)o2)cc1,-18.4%
CC1CCN(c2nc3c(S(=O)(=O)c4ccccc4)nnn3c3ccc(Cl)cc23)CC1,1.12µM*
CCN1c2cc(C(=O)N3CCN(c4ccccc4)CC3)ccc2C(=O)N2CCCCC21 (centres undefined),i
O=C(CCC1CCN(C(=O)c2ccccc2F)CC1)Nc1ccc(N2CCOCC2)cc1,i
O=C(NC1CCCCC1)c1ccc(CSc2nc3cccnc3n2Cc2cccc(F)c2)cc1,11.2µM*
COc1ccc(NC(=O)c2c(OC)cc(=O)n3c2CCCC3)cc1OC,i
Cc1ccc(C)c(Cn2nnc(C(=O)NCc3ccc(Cl)cc3Cl)c2N)c1,4.47µM*
Fc1ccc(CN2Cc3[nH]cnc3C[C@H]2c2nc(-c3ccc(F)c(Cl)c3)no2)cc1,11.2µM*
COc1ccc2nc(N(Cc3cccnc3)C(C)=O)sc2c1,i
COc1ccccc1-c1nc(C(=O)N2CCCC2)n2ccncc12,10µM*
CC(=O)N1CCCc2cc(S(=O)(=O)Nc3ccc(OC(F)(F)F)cc3)ccc21,0.9%

# High-throughput results deposited in PubChem BioAssay by National Center for Advancing Translational Sciences (NCATS).
